Experimental findings from PubChem BioAssay (Tox21) are described below.

Several values for one entry are separate records, joined by “and”; a condition that tells them apart may be missing. Equal entries are not always repeated. Some compounds were tested as several samples or in several runs, with calls that do not always agree. Activity calls are given as the source filed them. Where a call stands in place of a potency, no number is given. The call rests on the fitted dose curve.
Potency means the concentration at half of the fitted maximal effect.

Chain of Muscarinic acetylcholine receptor M1 (Homo sapiens) (P11229 whole entry, looked up): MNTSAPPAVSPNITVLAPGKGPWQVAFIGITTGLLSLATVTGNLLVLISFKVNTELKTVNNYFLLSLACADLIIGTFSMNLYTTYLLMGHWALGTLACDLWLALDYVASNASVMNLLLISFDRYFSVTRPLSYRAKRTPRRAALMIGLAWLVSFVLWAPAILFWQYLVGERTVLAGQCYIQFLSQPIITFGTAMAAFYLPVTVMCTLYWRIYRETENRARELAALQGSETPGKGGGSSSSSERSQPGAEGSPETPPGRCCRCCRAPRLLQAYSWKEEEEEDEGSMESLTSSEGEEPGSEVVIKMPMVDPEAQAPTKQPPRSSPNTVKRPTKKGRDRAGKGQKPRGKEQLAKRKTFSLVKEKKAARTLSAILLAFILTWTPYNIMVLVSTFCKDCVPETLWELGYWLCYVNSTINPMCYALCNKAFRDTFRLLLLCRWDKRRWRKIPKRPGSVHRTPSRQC

In the assay the target is Muscarinic acetylcholine receptor M1 (Homo sapiens) (UniProt P11229). Description: Cholinergic receptor muscarinic 1 (CHRM1) small molecule agonists, cell-based qHTS assay (AID 1963589). Further: nearly all actives have a fitted effect of over 35% in size. The conditions noted are these: CHRM1-CHO cells, agonist mode, calcium flux fluorescence; series mostly up to 76.8 µM; activation: at the top concentration. The source says:
National Center for Advancing Translational Sciences [NCATS]
Division of Preclinical Innovation [DPI]
U.S. Environmental Protection Agency [EPA]
National Institutes of Environmental Health Sciences [NIEHS]
National Toxicology Program [NTP]
U.S. Food and Drug Administration [FDA]
The CHRM1 is a muscarinic receptor. This receptor plays a crucial role in learning and memory processes and has long been identified as a promising therapeutic target for the improvement of cognitive decline in Alzheimer's disease (AD). The CHRM1-CHO cell line stably expressing human muscarinic acetylcholine receptor M1 (CHRM1) can be used for screening agonists and antagonists of interactions between CHRM1 and its ligands. The CHRM1-CHO Calcium Flux Assay is a homogeneous fluorescence-based assay for detecting the intracellular calcium level using FDSS kinetic plate reader system.
CHRM1-CHO cells were dispensed at 1000 cells/3uL/well in 1536-well black-clear bottom plates using a Multidrop Dispenser. After the assay plates were incubated at a 37 C/5% CO2 incubator for 18 h, 3 uL of Dye Loading Buffer was transferred to the assay plate by a Flying Reagent Dispenser. The assay plates were incubated at 37 C for 1h. For agonist mode, 23 nL of compounds dissolved in DMSO, positive controls or DMSO only was transferred to the assay plate by a pin tool. […] Each test compound was measured at 15 concentrations in three independent runs.
In the case of `[O-][Cl+]O`, the “activation” value is 0.195% (inactive). Still for that read-out and setting: under `O=C(Cl)/C=C/C(=O)Cl` stands -0.0315% (inactive). Turning to `CC(C=O)Cc1ccc2c(c1)OCO2` (stereo not given), the “activation” value was -1.06% (inactive). Consider `CCCCC(CC)CO[N+](=O)[O-]` (stereo not given), for which the “activation” value was -0.732% (inactive). As to `CCn1cc[n+](C)c1`, the Potency entry is “inactive”. For `CCCCCCCCCCCCOS(=O)(=O)O`, the Potency result is “inactive”. On to `C=CCc1ccccc1O`, for which the “activation” value is -1.2% (inactive).

As for `COC(=O)c1sccc1S(=O)(=O)NC(=O)Nc1nc(C)nc(OC)n1`, the Potency entry is “inactive”. Consider `COc1ccc2c3c1O[C@H]1[C@@H](O)C=C[C@H]4[C@@H](C2)N(C)CC[C@@]341`, for which the Potency result was “inactive”.

On to `CNC(=O)Oc1ccccc1C1OCCO1`, for which the “activation” value was 0.116% (inactive). Same read-out and setting: the same measure for `CN1CC[C@]23c4c5ccc(O)c4O[C@H]2[C@@H](O)CC[C@H]3[C@H]1C5`: -0.12% (inactive).

Take `CCCCCCCCCCBr`: the “activation” value is -0.0196% (inactive). Turning to `Sc1ccccc1Cl`, the “activation” value is 0.276% [at 35.3 µM] (inactive). Regarding `O=C(O)CF`, the Potency result is “inactive”. Consider `CCC(C)(C#N)N=NC(C)(C#N)CC` (stereo not given), for which the “activation” value was -0.0033% (inactive).

For `COP(=S)(OC)Oc1ccc(Sc2ccc(OP(=S)(OC)OC)cc2)cc1`, the Potency entry was “inactive”.

On to `O=C(O)c1nn(Cc2ccc(Cl)cc2Cl)c2ccccc12`, for which the Potency entry is “inactive”. `C1CN2CCN1CC2`: the Potency result is “inactive and 54.9 µM (active)”. On to `O=NN1CCCCCC1`, for which the “activation” value was 0.2% (inactive). `CCCCOCCOC(C)=O`: the Potency result was “inactive”. As for `CCCCCCCCCC(CC)c1ccc(S(=O)(=O)O)cc1` (stereo not given), the Potency result is “inactive”. The same measure, in the same setting: the same measure for `CC(C)C(=O)OCC(C)(C)C(OC(=O)C(C)C)C(C)C` (stereo not given): “inactive”.

As for `C=CCOCC1CO1` (stereo not given), the “activation” value is 0.238% (inactive). In the case of `S=C1NCCN1`, the Potency result was “inactive”.

`CC1(C)C(C=C(Cl)Cl)C1C(=O)OC(C#N)c1ccc(F)c(Oc2ccccc2)c1` (stereo not given): the “activation” value was 0.035% (inactive). On to `c1ccc2c(c1)sc1ccccc12`, for which the Potency entry was “inactive”.

As to `COP(=S)(OC)Oc1ccc(S(=O)(=O)N(C)C)cc1`, the Potency entry is “inactive”.

For the compound `CCC12COCN1COC2`, the Potency result is “inactive”. Turning to `CCCCCCCCCCCCCCCCn1cc[n+](C)c1`, the Potency entry is “inactive”. Still for that read-out and setting: the same measure for `OC(O)C(Cl)(Cl)Cl`: “inactive”. With `Cc1cnc(C2=NC(C)(C(C)C)C(=O)N2)c(C(=O)O)c1` (stereo not given), the “activation” value is 0.315% (inactive). In the case of `C=CC#N`, the Potency result is “inactive”. On to `CC(=O)C(C)(C)C`, for which the “activation” value was -0.547% (inactive). Consider `CCC(C)C(C)(COC(N)=O)COC(N)=O` (stereo not given), for which the “activation” value is 0.508% [at 35.3 µM] (inactive). For the compound `O=C(O)COc1cc(Cl)c(Cl)cc1Cl`, the Potency entry was “inactive”. On to `Nc1ccc(N=Nc2ccc(-c3ccc(N=Nc4c(S(=O)(=O)O)cc5cc(S(=O)(=O)O)c(N=Nc6ccccc6)c(O)c5c4N)cc3)cc2)c(N)c1`, for which the “activation” value was -1.56% [at 35.3 µM] (inactive).

For the compound `CC(=O)C=C(C)C`, the Potency result was “inactive”. With `CCNc1nc(Cl)nc(NCC)n1`, the Potency result was “inactive”. On to `c1ccc(OP(Oc2ccccc2)Oc2ccccc2)cc1`, for which the Potency result is “inactive”. On to `O=[N+]([O-])c1cc(Cl)c(Cl)c(Cl)c1`, for which the “activation” value is -0.122% (inactive).
